We go through 20 compounds from PubChem BioAssay (NCI).

Assay [1] in a line: NCI Yeast Anticancer Drug Screen. Data for the rad50 strain (AID 155).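 Further: 0% = growth of vehicle-only cultures of the same strain.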 The following applies: S. cerevisiae rad50 strain growth inhibition; at 50.0 µM; active compounds read high. The procedure, abridged:
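Compounds were tested on a yeast strain with an engineered DNA damage repair alteration; the reported value is growth inhibition normalised to vehicle treatment.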

Assay [2] is described as follows: NCI Yeast Anticancer Drug Screen. Data for the mec2-1 strain (AID 157). The following applies: S. cerevisiae mec2-1 strain, at 50.0 µM, active compounds read high. The procedure, abridged:
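Test agents were screened against the mec2-1 yeast strain, with defined DNA repair or cell cycle alteration. Growth was scored as inhibition against vehicle-only controls.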

A short description of assay [3]: NCI Yeast Anticancer Drug Screen. Data for the sgs1 mgt1 strain (AID 161).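 Further: 0% = growth of cultures given vehicle only.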 The following applies: S. cerevisiae sgs1 mgt1 strain, at 50.0 µM, active compounds read high. A digest of the protocol:
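Inhibition of yeast growth, normalised to vehicle-treated controls, is reported for a strain bearing genetic alterations in DNA damage repair.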

Assay [4] can be described thus: NCI Yeast Anticancer Drug Screen. Data for the cln2 rad14 strain (AID 165).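 Further: 0% = growth equal to vehicle treated cultures.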 The note with it: S. cerevisiae cln2 rad14 strain, at 50.0 µM, active compounds read high. The procedure, abridged:
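Growth of compound-exposed yeast (cln2 rad14 genotype) measured and expressed as inhibition relative to vehicle.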

Assay [5] in a line: NCI Yeast Anticancer Drug Screen. Data for the bub3 strain (AID 167). The note with it: S. cerevisiae bub3 mutant strain, at 50.0 µM, active compounds read high. The procedure, abridged:
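Growth of a checkpoint-deficient yeast mutant is measured after compound exposure. Values represent inhibition relative to vehicle.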

Assay [6] is described as follows: NCI Yeast Anticancer Drug Screen. Data for the mlh1 rad18 strain (AID 175). The note with it: S. cerevisiae mlh1 rad18 strain growth inhibition; at 50.0 µM; active compounds read high. The procedure, abridged:
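In this whole-cell yeast screen, a strain with altered DNA damage repair is challenged with compound, and its growth is measured against matched vehicle-treated controls.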

The panel holds about 79,000 compounds, 15% with a hit somewhere; the sample as a whole holds those more often. Unmarked numbers belong to inactive results. The source made the active and inactive calls. No stated cut-off is given here; in the data, active means growth inhibition above about 70%; inactive means the rest.

For `O=C1OC2=C(CCCC2)C(N2CCCCC2)C12SCCCS2` (stereo not given), the growth inhibition is 3.65% in assay [1]; 14.4% in assay [2]; -6.75% in assay [3]; 11.4% in assay [4]; 5% in assay [5]; 2.55% in assay [6].

`O=C(Nc1ccc2ccccc2c1)C1CC1`: the growth inhibition is 0.2% in assay [1]; -13.3% in assay [2]; -9.15% in assay [3]; -68.8% in assay [4]; -33.1% in assay [5]; -6.65% in assay [6].

On to `Clc1nc(Cl)c2ncn(C3CCCO3)c2n1` (stereo not given), for which the growth inhibition in assay [1] is -23.1%; in assay [2], -10%; in assay [3], 14.7%; in assay [4], -40%; in assay [5], 44%; in assay [6], 4.95%.

In the case of `CC(C)C(=O)OCCCc1ccccc1`, the growth inhibition in assay [1] was 11.7%; in assay [2], -5.3%; in assay [3], 1.8%; in assay [4], 7.45%; in assay [5], 21.5%; in assay [6] it was 12.8%.

In the case of `CC1(C)CC2(C)OC3(C)CC(C)(C)OC3(C)OC2(C)O1` (stereo not given), the growth inhibition in assay [1] is 0.05%; in assay [2] it was 6.45%; in assay [3] it was 8.55%; in assay [4] it was -34.2%; in assay [5], 22.4%; in assay [6], -10.3%.

As to `CC(=O)Nc1ncn(C)c1S(N)(=O)=O`, the growth inhibition in assay [1] was -4.3%; in assay [2] it was -19.1%; in assay [3], -1.45%; in assay [4], -16.3%; in assay [5] it was -7.9%; in assay [6] it was 15.5%.

On to `CSc1ncc(CO)c(NC(C)(C)C)n1`, for which the growth inhibition in assay [1] was 2.65%; in assay [2], 5.7%; in assay [3], 0.55%; in assay [4], -19.8%; in assay [5], -0.75%; in assay [6] it was 10.5%.

With `CSC(=S)n1nc(-c2ccccc2)c(N=Nc2cccc(Cl)c2Cl)c1-c1ccccc1`, the growth inhibition was 90.2% (active) in assay [1]; 95.5% (active) in assay [2]; 94% (active) in assay [3]; 94.5% (active) in assay [4]; 93% (active) in assay [5]; 95.2% (active) in assay [6].

Turning to `COc1cc([N+](=O)[O-])c2ncccc2c1`, the growth inhibition in assay [1] was -15.9%; in assay [2], -16%; in assay [3], -7.6%; in assay [4], 6.9%; in assay [5], -3.1%; in assay [6], 18.1%.

Consider `O=C(O)C(C(=O)O)C(c1cccc([N+](=O)[O-])c1)C(c1ccccc1)[N+](=O)[O-]` (stereo not given), for which the growth inhibition is 52.5% in assay [1]; 18.2% in assay [2]; 45.5% in assay [3]; 12.2% in assay [4]; 22.2% in assay [5]; 37.7% in assay [6].

As to `O=C1OC2(CC1n1cnc3ccccc3c1=O)C(=O)Nc1ccccc12` (stereo not given), the growth inhibition in assay [1] was 4.3%; in assay [2], -21.2%; in assay [3], 8.5%; in assay [4], 8.3%; in assay [5], -1.15%; in assay [6], 11.2%.

Consider `O=C1CN(CCCO)CC(=O)N2Cc3ccccc3CN12`, for which the growth inhibition in assay [1] was -8.95%; in assay [2], 4.55%; in assay [3], -18.7%; in assay [4] it was -10%; in assay [5], -6.85%; in assay [6], -11.3%.

Take `O=C(O)CCc1ccc(-c2ccccc2)[nH]1`: the growth inhibition in assay [1] was -14.3%; in assay [2] it was -6.95%; in assay [3], -11.7%; in assay [4], 1.35%; in assay [5], -29.1%; in assay [6], -16.6%.

Turning to `COC1C(O)=C2C(=O)OC(C)(O)/C=C/C=C\C=C/C=C/C(c3ccccc3)NC(=O)/C=C/C=C/C=C/C=C/C2(C)C1O` (stereo not given), the growth inhibition was -1.7% in assay [1]; -14.1% in assay [2]; 3.3% in assay [3]; 3.55% in assay [4]; -9.3% in assay [5]; 4.5% in assay [6].

In the case of `CCCSc1ccc2c3c(cccc13)C(=O)OC2=O`, the growth inhibition in assay [1] was 47.5%; in assay [2], 42.9%; in assay [3], 46%; in assay [4], 45.6%; in assay [5], 57.7%; in assay [6], 27.5%.

For `O=C(O)/C=C\C(=O)Nc1ccc(S(=O)(=O)Nc2nccs2)cc1`, the growth inhibition is -0.8% in assay [1]; -3.45% in assay [2]; -15.2% in assay [3]; 2.6% in assay [4]; 1.6% in assay [5]; -10.1% in assay [6].

As for `Cc1cccc(Cl)c1NC(=O)CN(C)C`, the growth inhibition in assay [1] was 21.4%; in assay [2], -0.55%; in assay [3], 17.7%; in assay [4], 10.4%; in assay [5], 19.6%; in assay [6], 24.7%.

Regarding `Cc1ccc(S(=O)(=O)NCNS(=O)(=O)c2ccc(C)cc2)cc1`, the growth inhibition in assay [1] is -37.5%; in assay [2], -7%; in assay [3], 2.05%; in assay [4], 14%; in assay [5], -15.8%; in assay [6], -35.6%.

On to `C/C=C(/C)C(=O)O[C@H]1CC[N+]2([O-])CC=C(COC(=O)[C@@](O)([C@H](C)OC)C(C)(C)O)[C@H]12` (stereo not given in full), for which the growth inhibition was -13.1% in assay [1]; -5.1% in assay [2]; -3.45% in assay [3]; 7.5% in assay [4]; 6.75% in assay [5]; 12.5% in assay [6].

As to `Nc1nc(SSc2nc(N)nc3c2ncn3C2OC(CO)C(O)C2O)c2ncn(C3OC(CO)C(O)C3O)c2n1` (stereo not given), the growth inhibition is 1.4% in assay [1]; -5.8% in assay [2]; 3.9% in assay [3]; -34% in assay [4]; 9.45% in assay [5]; -1.3% in assay [6].
